About 3,200 (25%) of roughly 13,000 compounds showed an effect of 50% or more. Some of the results follow.

Data on 19 compounds can be found in paper PMC4552634, “A New Set of Chemical Starting Points with Plasmodium falciparum Transmission-Blocking Potential for Antimalarial Drug Discovery” (PLoS ONE, 2015).

The assay concerns P. falciparum stage V gametocytes. Also on record: BacTiter-Glo ATP luminescence viability of purified stage V gametocytes in 384-well plates, per cent inhibition versus DMSO. To be noted: 48 h, 5 µM; inhibitor.
As usually defined, the % Inhibition is the change of the read-out against control, counted positive when it falls. Consider `Cc1ccoc1C(=O)Nc1cccc(-c2cccc(-c3nc4ccc(C(F)(F)F)cc4[nH]3)c2)c1` [TCMDC-136835], for which the “% Inhibition” value was 10.66%.
Turning to `N#Cc1nc2ccc(OCCN(Cc3ccccc3C(F)(F)F)c3ccc(C#N)c(C(F)(F)F)c3)cc2s1` [TCMDC-132798], the “% Inhibition” value came out at 33.49%.
The value for `CN(C)c1cc2c(Nc3ccc4nc(Cc5ccccc5)[nH]c4c3)ncnc2cn1` [TCMDC-137304] was -2.875%; that for `O=C(Nc1ccc(C(F)(F)F)cc1)c1cccc(S(=O)(=O)NC2CCN(CC3CCCCC3)CC2)c1` [TCMDC-133671] was 8.091%; that for `Cn1cc(Br)c(-c2cccc(Nc3ccnc4cc(-c5nccs5)ccc34)c2)n1` [TCMDC-138333] was 50.96%.
The value for `CCN(CC)CCOc1ccc(C(O)(C#CC(O)(c2ccc(C)cc2)c2ccc(OCCN(CC)CC)cc2)c2ccc(C)cc2)cc1` (stereo not shown) [TCMDC-137198] was 113%.
With `CS(=O)(=O)c1cccc(-c2cnc(N)c3cc(-c4cccc(F)c4)ccc23)c1` [TCMDC-134493], the “% Inhibition” value turned out to be 8.942%.
The value for `CCN(CC)C(=O)C1CCN(C(C(=O)N2CCN(CC(=O)N3CCCC3)CC2)c2cc3ccccc3o2)CC1` (stereo not drawn) [TCMDC-141126] was -9.75%; that for `Nn1c(=O)oc2ccc(Cl)cc2c1=O` [TCMDC-125519] was 8.283%.
On to `CCN(CC)CCNC(=O)c1ccc(NC(=O)c2cc(-c3ccncc3)nc3ccccc23)cc1` [TCMDC-124495], for which the “% Inhibition” value is 0.6549%.
Take `CC(C)CNCc1cccc(-c2ccccc2CN(C(=O)NCCc2ccccc2)C2CCN(Cc3ccccc3)CC2)c1` [TCMDC-140608]: the “% Inhibition” value came out at 89.6%.
The value for `Cc1ccc2c(=O)c3cc(C)ccc3[nH]c2c1` [TCMDC-138194] was 58.3%.
The value for `Cc1c(C)c2c(c(C)c1O)CC[C@](C)(C(=O)N1CCC(CN3CCC(c4c[nH]c5ccccc45)CC3)CC1)O2` [TCMDC-139892] was -67.77%; that for `CCOC(=O)N1NC(=O)N(c2ccccc2)C1(c1ccccc1)c1ccccc1` [TCMDC-142002] was -11.41%; that for `O=C(/C=C/c1ccc(Cl)c(Cl)c1)NC1CCC(CN2CCC(c3nc4ccccc4n3CCCO)CC2)CC1` (stereo not shown) [TCMDC-140313] was 5.954%.
The value for `Cc1nc(-c2nc(NCc3ccccn3)ncc2-c2ccsc2)sc1C` [TCMDC-125360] was 31.08%.
`CCN1CCN(C(=O)NC(C(=O)N(C)Cc2ccc(-c3ccc(C(F)(F)F)cc3)cc2)c2cccs2)C(=O)C1=O` (stereo not drawn) [TCMDC-141576]: the “% Inhibition” value was 23.66%.
The value for `COc1ccccc1CCNc1nccc(N[C@@H](Cc2ccccc2)C(=O)NCc2cccs2)n1` [TCMDC-134745] was 80.93%.
For the compound `COc1cccc(CN2CCC(CCOC(c3ccccc3)c3ccccc3)CC2)c1O` [TCMDC-136041], the “% Inhibition” value came out at -8.929%.
